High-throughput results from PubChem.
Only some compounds are listed: those with a hit (about 3.3% of all), similar ones and a draw of the others.
PLK1 kinase inh: PLK1 (human) kinase inhibition | P53350 | recombinant PLK1 kinase, TR-FRET peptide phosphorylation | inhibition, % at 10 µM | 97,000 tested, 0.53% active;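 active = inhibition of 50% or more in the single-concentration screen; inactive = inhibition below 50%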;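 note: 0% = DMSO max control and 100% = H-89 dihydrochloride min control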
Target sequence (P53350 whole entry, looked up): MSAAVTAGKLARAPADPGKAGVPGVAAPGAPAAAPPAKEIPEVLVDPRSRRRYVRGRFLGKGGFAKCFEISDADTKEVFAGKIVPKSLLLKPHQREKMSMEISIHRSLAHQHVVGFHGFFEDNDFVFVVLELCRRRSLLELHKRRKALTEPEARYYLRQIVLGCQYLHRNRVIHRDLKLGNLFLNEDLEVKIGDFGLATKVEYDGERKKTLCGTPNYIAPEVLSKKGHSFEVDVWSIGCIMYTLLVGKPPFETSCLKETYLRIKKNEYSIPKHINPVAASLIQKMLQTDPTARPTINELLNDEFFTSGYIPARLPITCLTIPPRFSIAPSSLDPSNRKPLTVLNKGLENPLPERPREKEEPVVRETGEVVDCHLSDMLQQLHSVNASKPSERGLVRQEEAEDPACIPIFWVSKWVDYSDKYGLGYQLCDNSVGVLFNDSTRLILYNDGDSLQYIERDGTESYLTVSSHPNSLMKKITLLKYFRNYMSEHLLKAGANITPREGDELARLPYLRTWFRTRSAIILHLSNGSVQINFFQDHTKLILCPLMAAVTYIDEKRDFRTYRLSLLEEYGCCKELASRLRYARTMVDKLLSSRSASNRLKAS
ERa SRC1 inh: blocks coactivator binding to human estrogen receptor alpha | P03372 | TR-FRET ER-alpha LBD / SRC-1 peptide, estradiol-bound | inhibition, % at 25.6 µM | 86,000 tested, 1.7% active | AID 629; in the data active = inhibition above about 50%;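 note: 0% = receptor plus peptide control and 100% = peptide only without receptor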
Smad3 FoxH1 inh: Smad3 (human) transcription factor binding inhibition | P84022 | TR-FRET Smad3/Dy647-FoxH1 peptide binding, europium anti-His | inhibition, % at 25 µM | 88,000 tested, 0.29% active | AID 630;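 active = compounds that reduce the energy-transfer binding signal between the protein and its labelled peptide by more than half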;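 note: 0% = Smad3 plus labelled peptide maximal FRET and 100% = peptide-only background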
ERb coact inh: ER-beta (human) coactivator binding inhibition | Q92731 | TR-FRET ER-beta LBD / SRC1-Cy5 peptide binding; receptor agonist-loaded with 1 µM estradiol | inhibition, % at 25.6 µM | 86,000 tested, 1.3% active;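 active = compounds whose percent inhibition of the receptor-coactivator binding signal exceeds about 50% in the single-dose screen, limit read from the data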;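 note: 0% = receptor plus peptide wells without compound and 100% = peptide-only wells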
ERa coact pot: ER-alpha (human) coactivator binding potentiation; P03372; TR-FRET ERalpha-LBD/SRC-Cy5 coactivator binding, 2 h; 100 = basal binding, no effect; coactivator binding (% of control), % at 25.6 µM; 86,000 tested, 1.3% active; in the data active = activity above about 200%;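 note: binding measured in presence of low estradiol as agonist stimulus; 0% = peptide alone without receptor and 100% = receptor with peptide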
Plk1 PBD FP: inhibitors of human Plk1 polo box domain binding. P53350. inhibition, %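 (tested at about 20 µM)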. 97,000 tested, 0.13% active. AID 693. Plk1 PBD phosphopeptide binding, fluorescence polarization; in the data active = inhibition above about 34%, passing the limit was not always enough
Active calls of the source: *; . = no result shown; [ ] = remark or other dose.

SMILES | PLK1 kinase inh | ERa SRC1 inh | Smad3 FoxH1 inh | ERb coact inh | ERa coact pot | Plk1 PBD FP
O=C(CN1CCN(c2ccccc2F)CC1)c1ccc2cc[nH]c2c1 | -5 | -1 | 1 | 0 | 108 | 0
Cc1csc(NC(=O)c2nc(-c3ccccc3)n(-c3ccccc3)n2)n1 | . | 3 | -12 | 9 | 88 | .
CCOc1cccc(-c2nn3c(-c4cc(C)[nH]n4)nnc3s2)c1 | -6 | 10 | 1 | -4 | 90 | -10
Cn1c(SCC(=O)NCc2ccco2)nnc1-c1c[nH]c2ccccc12 | 65* | 12 | -15 | 17 | 92 | -15
O=C(CN1C(=O)c2ccccc2C1=O)Nc1ccc(-c2nc3ccccc3o2)cc1 | -13 | -2 | 4 | -2 | 213* | -15
Cc1c(C(=O)Nc2ccncc2)sc2nc(-c3ccccc3)cn12 | . | 14 | 3 | -4 | 214*[fluorescence artefact?] | .
O=C(O)[C@@H]1CCN(Cc2oc(CO)cc(=O)c2O)C1 | . | . | -5 | . | . | .
CC(C)CC(NC(=O)C1CCC(C)CC1)C(=O)Nc1ccc2c(c1)OCCO2 (stereo not given) | -23 | 6 | -6 | 0 | 96 | 4
O=C(Nc1ccc(F)cc1F)c1cc2ncc(Br)cn2n1 | -6 | 39 | 9 | 44 | 99 | -1
CNc1nc(SC)nc2ccsc12 | -13 | . | . | . | . | 14
O=C(Cn1ncc2c(=O)oc3ccccc3c21)Nc1nc2ccccc2s1 | 3 | 6 | 5 | -4 | 429* | 6
Cc1ccccc1NC(=O)c1cccc2nccnc12 | -24 | 2 | 4 | 1 | 93 | 3
C/C(=N\N=C\c1ccccc1)c1nnn(-c2nonc2N)c1C | -12 | . | . | . | . | 10
C/C(N)=C(/C#N)C(=O)CSc1nnc(Cc2ccccc2F)n1N | -11 | 69* | 11 | 81* | 33 | 17
O=C(Nc1sc2c(c1C(=O)O)CCC2)c1cccs1 | -2 | 12 | 8 | 41 | 74 | -30
CC1(C)Cc2c(c(-c3ccco3)nc3n[nH]c(N)c23)CO1 | 52* | -20 | -7 | -21 | 104 | -10
O=[N+]([O-])c1cc(Cc2cc([N+](=O)[O-])c3cccnc3c2O)c(O)c2ncccc12 | . | . | 99* | . | . | .
CCCC(=O)Nc1nnc(-c2ccc(Cl)s2)o1 | 64* | -3 | -1 | -2 | 110 | 7
O=C(O)CSC1=NCCN1 | . | 4 | 11 | -6 | 110 | .
N=C(N)SCC(=O)O | . | . | -5 | . | . | .
COc1ccc(N2CSC3=C(C#N)C(c4cc(OC)c(OC)cc4OC)CC(=O)N3C2)c(OC)c1 (stereo not given) | -7 | 55*[fluorescence artefact?] | 33 | -10 | 101 | 41
Cc1nc2ccc(Br)cn2c(=O)c1Cl | 4 | -2 | -2 | 1 | 102 | -7
N#CC1=C(N)n2c(s/c(=C\c3ccco3)c2=O)=C(C#N)C1c1ccco1 (stereo not given) | -8 | 75*[fluorescence artefact?] | 5 | 67*[fluorescence artefact?] | 36 | 26
O=C(O)CCN1C(=S)CSC1=S | . | . | 7 | . | . | .
CC(NC(=O)CCSc1nc(-c2ccc3c(c2)OCO3)cc(C(F)(F)F)n1)c1ccccc1 (stereo not given) | -7 | 90* | 4 | 46 | 57 | 12
SMILES | PLK1 kinase inh | ERa SRC1 inh | Smad3 FoxH1 inh | ERb coact inh | ERa coact pot | Plk1 PBD FP
Cc1sc2ncn(CC(=O)NCCCC(=O)N3CCN(c4ncccn4)CC3)c(=O)c2c1C | -11 | 11 | 4 | 2 | 118 | -18
Nc1nc(-c2cc(-c3cccc4ccccc34)nc(N)n2)cc(-c2cccc3ccccc23)n1 | . | . | 10 | . | . | .
O=C(O)CNc1ccc(C(=O)O)cc1 | . | . | 3 | . | . | .
Cc1cc(SCC(=O)NC(=O)NCc2ccco2)nc2ccccc12 | -6 | 9 | 8 | 5 | 127 | 15
CCc1ccc(C(=O)CSc2n[nH]c(-c3ccncc3)n2)cc1 | 6 | 9 | 6 | -20 | 101 | -18
CC(C)C(=O)N1CCC(CN=CC2=C(O)CC(C)(C)CC2=O)CC1 | -11 | -17 | 3 | -9 | 103 | -4
Cc1cc(=O)[nH]c(SCC(=O)Nc2nc3c(s2)CCCC3)n1 | -1 | 1 | -2 | 78* | 107 | 20
Cc1c(Br)cc(C(=O)NCc2ccco2)c(C)c1C | . | 51* | 0 | 24 | 99 | .
COc1ccc(Br)cc1CNC(=O)C1CCCN(c2nc3ccccc3o2)C1 (stereo not given) | -1 | 64* | 5 | 28 | 102 | -3
O=P(O)(O)O[C@@H]1O[C@H](CO)[C@@H](O)[C@H](O)[C@H]1O | . | . | 5 | . | . | .
O=C(Nc1ccccc1)c1ccc(N2CCN(c3ccccn3)CC2)c(S(=O)(=O)N2CCOCC2)c1 | -12 | 27 | 3 | 27 | 340*[fluorescence artefact?] | 8
CC1(C)CC(=O)C(C(C#Cc2ccccc2)C2=C(O)CC(C)(C)CC2=O)=C(O)C1 | -12 | 20 | 24 | 21 | 56 | -8
CC(C)Cn1[nH]c2c3c(ccc2c1=O)C(=O)c1ccccc1C3=O | -11 | . | . | . | . | -8
CCOC(=O)c1c(NC(=O)CSc2nncn2C)sc(C)c1C | -11 | -5 | 0 | -7 | 111 | -19
Cc1n[nH]c(C)c1S(=O)(=O)N(CC(=O)N1CCc2ccccc21)c1ccc(C(C)C)cc1 | -3 | 54*[fluorescence artefact?] | 8 | 50* | 56 | 3
CCOC(=O)c1sc(NC(=O)c2ccco2)nc1-c1ccccc1 | -86 | 6 | 1 | 8 | 271*[fluorescence artefact?] | -18
Cc1cccc(NC(=O)N2CCC(c3nc4ccccc4o3)CC2)c1 | . | -13 | 2 | -4 | 123 | .
CCCCNC(=O)c1ccc(NC(=O)C2CCCO2)cc1 (stereo not given) | . | -12 | 8 | -11 | 118 | .
COc1ccccc1/C=c1\sc2nc(-c3ccccc3OC)nn2c1=O | -8 | . | . | . | . | 2
CCS(=O)(=O)N1Cc2ccccc2CC1C(=O)N1CCN(c2ccccc2)CC1 (stereo not given) | -19 | 14 | -13 | 3 | 223*[fluorescence artefact?] | -38
COc1ccc(Cl)cc1-c1nc(-c2ccncc2)no1 | -17 | 30 | -6 | 34 | 268* | -10
CN(C)CCOc1ncnc2c1oc1ccccc12 | -7 | 11 | 0 | -13 | 100 | 13
O=[N+]([O-])c1ccc(CS(=O)Cc2ccccc2)cc1 (stereo not given) | . | . | -4 | . | . | .
Cn1c(CSCc2ccc(F)cc2)nnc1SCC(=O)Nc1nccs1 | 52* | 1 | 0 | -3 | 121 | 0
Cc1cc(C)c(S(=O)(=O)NCCn2c(C)cc3ccccc32)c(C)c1 | -3 | 0 | 5 | 1 | 146 | 6
SMILES | PLK1 kinase inh | ERa SRC1 inh | Smad3 FoxH1 inh | ERb coact inh | ERa coact pot | Plk1 PBD FP
CCCCCCc1cc2cc(-c3nnc(-c4cc(OC)c(OC)c(OC)c4)o3)c(=O)oc2cc1O | -11 | 18 | 6 | 0 | 224*[fluorescence artefact?] | -149
Cc1cccc2cc(C(c3nnnn3CC3CCCO3)N3CCc4ccccc4C3)c(=O)[nH]c12 (stereo not given) | 6 | 2 | 13 | -13 | 102 | -21
CCN(CC)S(=O)(=O)c1ccc(C(=O)NCc2cccs2)cc1 | -12 | . | . | . | . | -4
CSc1nc2nccc(-c3ccc(Oc4ccccc4)cc3)n2n1 | 7 | 8 | 10 | 1 | 72 | 12
CCCn1c(C)cc(=O)c2cc(NC(=O)c3cnccn3)ccc21 | -4 | 40 | 17 | 27 | 226*[fluorescence artefact?] | 5
COc1cccc(C(=O)NC2CC3CCCC(C2)N3CC(=O)Nc2ccccc2)c1 (stereo not given) | 8 | 97*[fluorescence artefact?] | 81* | 99*[fluorescence artefact?] | 8 | 11
